ChEMBL document CHEMBL4513135, “CO-ADD screening of IQOG CSIS (Spain) compounds”
Entries with a potency or affinity are not part of this list.

The compounds below were run on Klebsiella pneumoniae. Details: Concentration 32 ug.mL-1; ASSAY_TEST Inhibition of Bacterial Growth; detection method Absorption (OD600); MEDIA CAMHB; plate type 384well; NBS; CORNING #3640; time 18 hr.

SMILES | Inhibition
C#CCN(C)c1nc(N(C)CC#C)c(C#N)cc1C#N | 11.71%
CCOC(=O)c1c(C)nc(NC2CCN(Cc3ccccc3)CC2)c(C#N)c1-c1ccccc1 | 11.42%
C#CCN(C)c1nc(OC)c(C#N)cc1C#N | 1.2%
NNC(=O)CCc1c[nH]c2ccccc12 | 5.25%
Cc1cc(Br)cc(C)c1NC=C(C#N)C#N | -18.28%
CCOC(=O)c1c(C)nc(NCC2CCN(Cc3ccccc3)CC2)c(C#N)c1-c1ccccc1 | 9.84%
Cl.N#Cc1c(Cl)nc(N)nc1NCCO | 6.6%
NNC(=O)c1cc2ccccc2n1Cc1ccccc1 | -14.14%
Cc1ccc(CNNC(=O)c2c[nH]c3ccccc23)cc1 | 5.46%
Cc1ccccc1-c1c(C=N)c(N)nc2c1S(=O)(=O)OC2(C)C | 10.81%
CCOc1nc2nc3c(c(N)c2cc1C#N)CCCC3 | -2%
Cn1c(C(=O)N2CCOCC2)cc2cc(OCCCC3CCN(Cc4ccccc4)CC3)ccc21 | 2.68%
COc1ccccc1[C@H]1c2c(ccc3ccccc23)O/C(=N\Br)[C@@]1(Br)C#N | 5.34%
C#CCN(C)c1nc(NCC2CCN(Cc3ccccc3)CC2)c(C#N)c(-c2ccccc2)c1C#N | 6.45%
O=C(NNCc1c[nH]c2ccccc12)c1cccc2ccccc12 | 7.23%
O=C(O)n1ccc2ccccc21 | 4.22%
C#CCNc1nc(Cl)c(C#N)c(-c2ccccc2)c1C#N | -23.73%
CNN=C1N=C(SCc2ccccc2)SC1=O | 8.63%
N#C/C(=C\c1ccccc1)C(=O)c1ccccc1 | 5.05%
O=C(NN=Cc1c[nH]c2ccccc12)c1cccc2ccccc12 | 12.1%

SMILES | Inhibition
C#CCN1CCc2nc3nc(N4CCCC4)c(C#N)cc3c(N)c2C1 | 10.68%
CN1C/C(=C\Cl)n2c1c(C#N)cc(C#N)c2=O | 5.49%
N#Cc1cc(C#N)c(N2CCCC2)nc1N | 16.35%
CCOC(=O)c1cc2cc(OCc3ccccc3)ccc2[nH]1 | 6.66%
COc1ccc(C2C(C#N)=C(Cl)Oc3c2ccc2ccccc32)cc1OC (stereo not given) | -4.48%
COc1nc(N)c(C#N)cc1C#N | 5.43%
N#Cc1cc(C#N)c(N2CCCC2)nc1N1CCCC1 | 22.43%
COc1cccc(C2C(C#N)=C(N)Oc3[nH]nc(C)c32)c1 (stereo not given) | 26.54%
Cc1ccc(C(O)SNNc2ncnc3c2c(C)nn3-c2ccccc2)cc1 (stereo not given) | -18.74%
COc1cccc(C=C2N=C(c3ccccc3)OC2=O)c1OC(C)=O | 0.25%
Nc1c2c(nc3c1C(c1ccc(O)cc1)c1c(ccc4ccccc14)O3)CCCC2 (stereo not given) | 8.92%
C#CCN(C)c1nc(NCCCCC2CCN(Cc3ccccc3)CC2)c(C#N)cc1C#N | 0.44%
Cl.OCCCC1CCNCC1 | 3.57%
CCOC(=O)c1cn(C)c2ccccc12 | 12.15%
CCOC(=O)c1c(C)nc2nc3c(c(N)c2c1-c1ccccc1OC)CCCCC3 | 0.86%
Cc1nc(NO)c2c(C)nn(-c3ccccc3)c2n1 | 17.6%
O=Cc1ccc(OCCO[N+](=O)[O-])cc1 | 8.5%
N#CC1=C(Cl)Oc2c(ccc3ccccc23)C1c1cccc([N+](=O)[O-])c1 (stereo not given) | 4.09%
COc1cccc(C2c3ccc4ccccc4c3OC(=NBr)C2(Br)C#N)c1 (stereo not given) | 5.65%
COc1cc(C2c3ccc4ccccc4c3Oc3nc4c(c(N)c32)CCCC4)ccc1O.Cl (stereo not given) | -2.62%
